# High-throughput results as filed in PubChem.
# An excerpt weighted towards active compounds, which were near 31% of everything screened.
# PLAP act = activates human placental alkaline phosphatase; purified PLAP enzyme, luminescent substrate read-out; stronger effect = higher value; activation fold at 20 µM; 1.2% of 96,000 active; in the data active means activation fold above about 2
# CYP2C9 inh = human CYP2C9 inhibition; inhibition, % at 5 µM; AID 777; 20% of 96,000 active; P11712; CYP2C9 Supersomes, luciferin-H conversion, luminescence;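 active means blocking of liver enzyme CYP2C9 beyond about 50% at 5 µM, limit read from the data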
# Target sequence (P11712 whole entry, looked up): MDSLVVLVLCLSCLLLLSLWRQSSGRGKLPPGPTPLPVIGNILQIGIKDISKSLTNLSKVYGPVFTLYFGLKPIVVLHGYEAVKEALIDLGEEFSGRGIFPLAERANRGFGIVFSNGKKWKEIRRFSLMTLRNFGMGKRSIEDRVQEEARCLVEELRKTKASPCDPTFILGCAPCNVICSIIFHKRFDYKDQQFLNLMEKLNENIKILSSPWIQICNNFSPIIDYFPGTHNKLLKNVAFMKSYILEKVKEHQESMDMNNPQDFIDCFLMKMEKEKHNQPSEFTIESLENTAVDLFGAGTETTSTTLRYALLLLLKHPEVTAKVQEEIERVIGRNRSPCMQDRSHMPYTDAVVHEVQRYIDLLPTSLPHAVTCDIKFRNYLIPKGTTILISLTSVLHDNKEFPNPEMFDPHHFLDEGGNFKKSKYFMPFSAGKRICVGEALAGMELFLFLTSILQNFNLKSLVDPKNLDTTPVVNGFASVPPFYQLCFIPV
# CYP2C19 inhib = human CYP2C19 inhibition. P33261. CYP2C19 Supersomes, luciferin-H EGE luminescence, 30 min. inhibition, % at 5 µM. 21% of 96,000 active;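 active means CYP2C19 inhibition above a set limit at 5 µM in the primary screen, cut at about 50% in these data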;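 further: plate controls were negative control wells for no effect and 2.5 mM tranylcypromine positive control for full effect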
# CYP2C9 activ = increases human cytochrome P450 2C9 activity; activation factor at 5 µM; recombinant CYP2C9, luciferin-H conversion, luminescence; stronger effect = higher value; factor 1 = untreated enzyme, 0 = blocked; 1.4% of 96,000 active; P11712;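 active means activation factor of 2 or more for CYP2C9 at a 5 µM dose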;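 further: 0 = sulfaphenazole-blocked wells and 1 = vehicle-only wells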
# CYP2C19 act = increases human CYP2C19 enzyme activity. P33261. recombinant CYP2C19, luciferin-H EGE luminescence; stronger effect = higher value; 0 = fully inhibited enzyme, 1 = untreated enzyme. activation factor at 5 µM. 96,000 tested, under 10 active. AID 1025;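 active means activation factor of at least 2 at 5 µM in the primary screen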;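 further: 0 = wells with 2.5 mM tranylcypromine and 1 = vehicle-only wells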
# An asterisk follows results filed as active.
SMILES,PLAP act,CYP2C9 inh,CYP2C19 inhib,CYP2C9 activ,CYP2C19 act
Cc1ccc(NCC(=O)N/N=C/c2ccc(OC(=O)c3ccco3)cc2)cc1,0.9,-2,0,1,1
COc1cccc(C(=O)N2CCN=C2SCc2cccnc2)c1OC,1.4,42,86*,0.6,0.1
CCCSc1nnc(CSc2nc3ccccc3s2)n1-c1ccccc1,0.9,70*,55*,0.3,0.4
COc1cccc(NC(=O)N(Cc2ccco2)C(C)c2cccs2)c1 (stereo unspecified),0.9,33,39,0.7,0.6
Cc1cc(C)cc(-n2c(C)cc(C(=O)CSc3nnnn3C)c2C)c1,1.5,64*,61*,0.4,0.4
CCOc1ccc(C2C(C(=O)Nc3ccc(F)cc3)=C(C)Nc3nc(CCCO)nn32)cc1 (stereo unspecified),1.3,62*,4,0.4,1
CC1CC(C)CN(S(=O)(=O)c2cccc3cccnc23)C1 (stereo unspecified),1.2,-155,68*,2.5*,0.3
O=C(CCc1ccccc1)Nc1nc2nc(-c3ccccc3)cc(=O)n2[nH]1,1.2,24,0,0.8,1
O=C(Nc1nccs1)C1C2/C=C\CCCCC21 (stereo unspecified),0.9,18,1,0.8,1
COc1cc(/C=C(\C#N)c2nc3ccc(C)cc3[nH]2)c([N+](=O)[O-])cc1OC,1.1,37,31,0.6,0.7
CC1=C(C(=O)Nc2ccccc2)C(c2ccc(O)cc2)N2C(=O)CSC2=N1 (stereo unspecified),0.9,16,-10,0.8,1.1
COc1ccc(C2=CC(c3cc(OC)c(OC)c(OC)c3)NC(=S)N2)cc1 (stereo unspecified),1.5,94*,74*,0.1,0.3
Cc1nn(C)cc1CNC(=O)Nc1cccc(Cl)c1,1.4,-27,28,1.3,0.7
CCCCN(C)C(=O)CSc1nc(NCc2ccc(OC)cc2)c2ccccc2n1,1.5,44,54*,0.6,0.5
Cc1ccsc1C(=O)Nc1nnc(-c2ccco2)o1,1.1,57*,0,0.4,1
COC(=O)c1ccc(OCC(=O)c2ccccc2OC)cc1,1.5,45,90*,0.6,0.1
CCOC(=O)N1CCc2c(sc(NC(=O)c3ccc(Cl)s3)c2C(N)=O)C1,1.2,44,19,0.6,0.8
CCCc1ncc(C(O)c2ccc(OC)cc2)n1C (stereo unspecified),0.9,25,17,0.8,0.8
O=S(=O)(c1ccc2c(c1)OCCO2)N1CCC(c2nc3ccccc3s2)CC1,0.9,-31,8,1.3,0.9
CCCCSc1nc(SCC(=O)NCc2ccco2)c2c3c(sc2n1)COC(C)(CC)C3 (stereo unspecified),1.2,51*,13,0.5,0.9
Cc1ccc(-c2nc(CS(=O)(=O)CC(=O)N3CC(C)CC(C)C3)c(C)o2)cc1 (stereo unspecified),1.5,71*,41,0.3,0.6
Cc1oc(-c2cccc(Cl)c2)nc1CN1CCCC(C(=O)NC(C)c2ccc3c(c2)OCCO3)C1 (stereo unspecified),1.8,81*,87*,0.2,0.1
CCc1nnc(NC(=O)CSc2nc(C)c3c(c2C#N)CCCC3)s1,1.2,-31,-16,1.3,1.2
COc1ccc(Cl)cc1S(=O)(=O)N1CCN(c2ccc(F)cc2)CC1,1.5,-220,98*,3.2*,0
CCOc1cc(C(=O)N2CCOCC2)ccc1OCc1ccccc1,1.5,6,-3,0.9,1
SMILES,PLAP act,CYP2C9 inh,CYP2C19 inhib,CYP2C9 activ,CYP2C19 act
Cc1ccc2oc(-c3cccc(NC(=O)C4CCCO4)c3)nc2c1 (stereo unspecified),1.2,20,12,0.8,0.9
COc1cccc(-n2nc(C(=O)Nc3ccc4c(c3)OCO4)c3ccccc3c2=O)c1,0.9,90*,42,0.1,0.6
CCCn1nnc(NC(=O)c2cc(Br)cc(Br)c2OC)n1,1.3,27,83*,0.7,0.2
Cc1ccc(-c2ccc(/C=N/n3cnnc3)o2)cc1Cl,0.9,61*,64*,0.4,0.4
COc1ccc(S(=O)(=O)N(C)c2ccc(C(=O)NCCC(C)C)cc2)cc1,1.9,92*,86*,0.1,0.1
CC1(C)OC(=O)N(CCc2ccccc2)C1(C)O (stereo unspecified),0.9,-4,8,1,0.9
CC(C)(C)NC(=O)NC(=O)COC(=O)C1=COCCO1,0.9,1,-5,1,1.1
COc1ccc(/C=C\C(=O)CC(O)(c2ccccc2)C(F)(F)F)cc1 (stereo unspecified),0.7,19,42,0.8,0.6
COc1cccc(N2CCN(C(=O)CN(C)S(=O)(=O)c3ccc4c(c3)CCC(=O)N4)CC2)c1,1.6,46,13,0.5,0.9
CCCCCC(=O)NC(NC(=S)Nc1ccc(S(N)(=O)=O)cc1)C(Cl)(Cl)Cl (stereo unspecified),1.1,93*,60*,0.1,0.4
Cc1ccc(CS(=O)(=O)CCC(=O)NCCCOC(C)C)cc1,1.2,10,-5,0.9,1.1
Cc1cc(C)n(CC(O)COc2ccccc2C(=O)Nc2ccccc2)n1 (stereo unspecified),1.4,88*,91*,0.1,0.1
CC(NC(=O)c1ccccc1NC(=O)CSc1nnnn1C)c1ccccc1 (stereo unspecified),0.9,62*,12,0.4,0.9
CCN1CCN(Cc2nc3c(c(=O)n(C)c(=O)n3C)n2C(C)C(C)=O)CC1 (stereo unspecified),0.9,32,68*,0.7,0.3
CC1CCN(C(=O)CCCNC(=O)Cn2cnc3sc4c(c3c2=O)CCCC4)CC1,1.6,27,23,0.7,0.8
COC(=O)/C=C(\C)NC(=O)c1ccccc1Cl,1.1,11,80*,0.9,0.2
N#CC1=C(N)NC(SCc2ccccc2)=C(C#N)C12CCCCC2,0.8,100*,100*,0,0
COc1ccc(NC(=O)c2nnn(Cc3ccc(SC)cc3)c2N)c(OC)c1,0.7,-147,5,2.5*,1
COc1cc(Cl)c(S(=O)(=O)NCc2ccccn2)cc1Cl,2.3*,-31,81*,1.3,0.2
O=C(CCCCCN1C(=O)c2ccccc2C1=O)NCc1ccccn1,1,0,-2,1,1
CC(C)(C)NC(NC(=O)Cc1ccccc1)C(Cl)(Cl)Cl (stereo unspecified),1,5,70*,0.9,0.3
NC(=O)C1CCN(c2nc(-c3ccccc3)nc3c2oc2ccccc23)CC1,0.8,14,4,0.9,1
O=C(CCNc1ccc(F)c(Cl)c1)c1ccco1,0.8,20,32,0.8,0.7
Cc1cc(NO)nc(-c2ccc(Br)cc2)n1,0.8,22,40,0.8,0.6
Cc1cc(C)c2ccc(C)[n+]([O-])c2c1O,1.5,-252,16,3.5*,0.8
CC(Oc1ccc(Cl)cc1Cl)c1nc(-c2ccc(NC(=O)c3cccnc3)cc2)no1 (stereo unspecified),1,96*,64*,0,0.4
CC(C)n1c(SCCCc2ccccc2)nc2c1c(=O)[nH]c(=O)n2C,0.9,21,24,0.8,0.8
COc1ccc(S(=O)(=O)N2CC(C)N(S(=O)(=O)c3ccc(OC)cc3)CC2C)cc1 (stereo unspecified),0.9,0,30,1,0.7
COc1ccc(C)cc1S(=O)(=O)N1CCCC(C(=O)NCC2CCCO2)C1 (stereo unspecified),1,-9,-4,1.1,1
